Consider 38 compounds from PubChem BioAssay (NCI).

Structures are written as SMILES. “And” between values parts separate entries of the source, which are not always exact repeats. Equal entries are not always repeated. This is part of a sample that, as a whole, favours compounds with a hit. Of some 83,000 tested, about 20% had one in any assay.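 The endpoint reported here, percent growth, reads 100 for growth as untreated, 0 for no net growth and -100 for all cells dead.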 The source made the active and inactive calls.

One test has as its system SK-OV-3 ovarian. As to the kind of experiment: NCI-60 one-dose screen, 48 h (100 = growth as untreated, 0 = no growth, -100 = all killed). The note with it: 10 µM. As to the method:
Growth inhibition of the SK-OV-3 human tumor cell line is measured as a screen for anti-cancer activity. Cells are grown in 96 well plates and exposed to the test compound for 48 hours. Compounds are tested at a single concentration, which is 10^-5 M for most compounds. The reported endpoint is percent growth (GI% or GIPRCNT), where numbers from 0 - 100% represent growth inhibition, and numbers from -100% - 0 represent cell death. For example, a value of 40 represents 60% growth inhibition. A value of 0 means no net growth occurred over the course of the experiment. A value of -40 indicates 40% of cells at the beginning of the experiment died by the end of the experiment. A value of -100 means all cells are dead at the end of the experiment.
NCI-60 Human Tumor Cell Lines Screen was performed using the standard one-dose NCI protocol, which is described in more detail at https://dtp.cancer.gov/discovery_development/nci-60/default.htm.
Compounds with GIPRCNT values below 10 were considered active. Activity score was based on GIPRCNT using the following formula: […]
Score is 0 for GIPRCNT values of 100 or above, 50 for GIPRCNT values of 0, and 100 for GIPRCNT values of -100.
As to `CC(=O)/C=C/c1ccc(OCc2ccc(C(C)(C)C)cc2)cc1`, the growth is 77.8% (inactive).

Regarding `O=C(/C=C/c1cccc(Oc2ccc(Cl)cc2)c1)c1ccccc1`, the growth was 114% (inactive).

The same test, now with this note: 10 µM unless noted.
For `CC1(C)C(N)=Nc2cc(OCCCN3Cc4ccc(OCCc5cn(CC(=O)N6CCC(CCN7CCCC7)CC6)nn5)cc4C3)c(OCC3CC3)cc21`, the growth was 105% (inactive).

For the compound `COC1/C=C/OC2(C)Oc3c(C)c(O)c4c(O)c(c(C=NOC(c5ccccc5)c5ccccc5)c(O)c4c3C2=O)NC(=O)/C(C)=C/C=C/C(C)C(O)C(C)C(O)C(C)C(OC(C)=O)C1C` (stereo not given), the growth is -34% (active).

For `NNCCc1ccccc1`, the growth was 108% (inactive) and 94.9% (inactive).

As for `CCn1cc(C(=O)NN=C2CCCC2)c(=O)c2ccc(C)nc21`, the growth was 91.2% (inactive).

`O=Nc1ccc(NO)c2ccccc12`: the growth was 94.2% (inactive) and 106% (inactive).

As to `O=C1C(=C(O)c2ccccc2)C(=O)c2ccccc21`, the growth was 101% (inactive).

As to `C=C(C)[C@@H]1CC[C@]2(C)[C@H](CC(=O)N[C@H]3[C@@H]4C[C@](C)(C(=O)OC)CC[C@]4(C)CC[C@]32C)[C@@]1(C)CCC#N`, the growth is 97.4% (inactive).

As for `Cn1cc2c(=O)nc3c(-c4nc5ccccc5[nH]4)n[nH]n3c2n1`, the growth was 85.2% (inactive).

Consider `Cc1ccc(C(=O)c2ccc(CC(=O)N=Nc3c(O)[nH]c4ccc(OC(F)(F)F)cc34)n2C)cc1`, for which the growth was 96.9% (inactive).

Regarding `CCCN1C(=O)/C(=c2\sc3n(c2=O)NC2C(N=3)N(CC)C(=O)N2CC)c2ccccc21` (stereo not given), the growth is 63.6% (inactive).

Take `Cn1cc(C2=C(c3cccc4ccccc34)C(=O)NC2=O)c2cc(Br)ccc21`: the growth was 90.3% (inactive).

With `O=C(/C=C/c1ccc(F)cc1)Nc1ncc(Cc2ccc(F)cc2)s1`, the growth is 41.4% (inactive).

On to `O=C(CCN1CCOCC1)Nc1cccc(-n2cc(-c3ccncc3)c(-c3ccc(Cl)c(O)c3)n2)c1`, for which the growth is 25.1% (inactive).

On to `CCN(CC)CC(=O)Nc1ccc2ncnc(Nc3ccc(Oc4cccc(F)c4)c(Cl)c3)c2c1`, for which the growth is 22.4% (inactive).

`COc1ccc(-c2cc3cnc4ccccc4c3oc2=O)cc1`: the growth is 93.9% (inactive).

`CC(=O)c1c(C)nc2ccccc2c1/C=C/c1cccc(C)c1`: the growth is 69.7% (inactive).

For `CC/C(=C(/c1ccc(O)cc1)c1ccc(OCCN2CCCCCC2)cc1)c1ccc(Cl)cc1`, the growth was 96.4% (inactive).

As to `ON=C1CCCCCCCC1`, the growth is 100% (inactive) and 103% (inactive).

As to `COc1cc2cc(NCc3ccncc3)nc(C)c2cc1OC`, the growth was 77.6% (inactive).

Turning to `O=C(Nc1cc(C(F)(F)F)cc(C(F)(F)F)c1)c1cc(Cl)ccc1O`, the growth was -56.9% (active) and 1.67% (active).

`COc1ccc(C/C(C)=C(/c2ccc(OCCN3CCCCCC3)cc2)c2ccc(OC(=O)c3ccccc3)cc2)cc1`: the growth was 93.7% (inactive).

As to `C=CCNC(=O)Cc1c(-c2ccc(OC)cc2)oc2c(OC)c3c(c(OC)c12)OCO3`, the growth is 110% (inactive).

Take `COc1ccc(C(=O)N/N=C/c2ccc(O)cc2O)cc1Nc1ccnc(C(F)(F)F)c1`: the growth was 19.7% (inactive).

Take `CONC1=Nc2cc(NC(N)=NCc3ccccc3)c(N(C)C3CCCCC3)cc2OC1`: the growth was 83.5% (inactive).

In the case of `N=C(N)c1ccc(-c2ccc(-c3ccc(Cl)c(Cl)c3)s2)cc1`, the growth is 94.6% (inactive).

In the case of `COc1ccc(Oc2nc(Nc3ccc(N4CCOCC4)cc3)ncc2NC(=O)c2cccc(C(F)(F)F)c2)cc1`, the growth was 85.7% (inactive).

Take `CC(C)(C)CC(N)=O`: the growth is 88.2% (inactive).

As to `Cc1ccc(/C=C(\C#N)c2cc3ccccc3[nH]2)cc1`, the growth is 67.1% (inactive).

As to `COc1ccc(NC(=O)Nc2ccccc2CNc2nc(Nc3ccc(OCCN4CCCC4)cc3)ncc2Cl)cc1`, the growth was 58.5% (inactive).

With `CCNC(=O)Nc1ncccc1OCc1ccc(F)cc1`, the growth was 94.2% (inactive).

Take `COc1ccc(/C=C(\C#N)c2cc3ccccc3[nH]2)cc1`: the growth was 47.7% (inactive).

With `COc1ccc2c(c1)CCNC21C(=O)Nc2c(Br)cc(Br)cc21` (stereo not given), the growth is 84.2% (inactive).

For `O=Nc1c(O)ccc2ccccc12`, the growth was 93.6% (inactive) and 101% (inactive).

Turning to `O=C(Cn1cc(CN2CCN(c3ccnc4cc(Cl)ccc34)CC2)nn1)Nc1cccc([N+](=O)[O-])c1`, the growth was 76.1% (inactive).

Regarding `C/C=C(\C)C(=O)N[C@H]1CC[C@]2(C)C3CC[C@@]4(C)C(CC[C@@H]4C(C)N(C)C)C3CCC2[C@H]1OC(C)=O` (stereo not given in full), the growth is -21.4% (active).

For `COc1ccc(-c2nn3c(-c4cc(F)c(Cl)cc4Cl)nnc3s2)cc1`, the growth was 61.1% (inactive).

Still in this test, the particulars now being: 100 µM.
With `CC(=O)/C=C/c1ccc(OCc2ccc(C(C)(C)C)cc2)cc1`, the growth was 39.5% (inactive).

As for `O=C(/C=C/c1cccc(Oc2ccc(Cl)cc2)c1)c1ccccc1`, the growth is -93.7% (active).
